High-throughput results: PubChem BioAssay, National Center for Advancing Translational Sciences (NCATS)
Shown are actives, neighbours in structure and some others; about 7.2% of the full set was active somewhere.
3T3 cytotox – cytotoxic compounds in NIH 3T3 cells; AID 1345082; Potency, µM (doses to about 96.7 µM), inactives show at the top dose activity change, negative = cytotoxicity, actives largely listed as inhibitors; 94,000 tested, 4.3% active; NIH 3T3 viability, CellTiter-Glo ATP luminescence, 48-72 h; note: nearly all actives have a fitted effect of over 55% in size
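First NIH 3T3 cells are plated at 400 cells/well; next compound is pinned in; then plates incubate 48 or 72 hr at 37 °C; finally CellTiter-Glo is added and luminescence read after 10 min.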
SNCA viab count – cell viability loss counter-screen; HEK-293-SNCA-luc viability, GF-AFC fluorescence, 24 h; Potency, µM (highest dose often 57.1 µM), for inactives: at the highest dose activity change, negative = cytotoxicity, usual class: cytotoxic; 150,000 tested, 0.12% active; AID 1671193;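 note: 0% = DMSO-treated cells and -100% = medium-only wells without cells; nearly all actives have a fitted effect of over 30% in size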
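Cytotoxicity counterscreen: after 24 h compound treatment of genome-edited SNCA-luciferase HEK-293 cells, live-cell protease substrate GF-AFC read by fluorescence after 30 min; activity scaled between DMSO (0%) and medium-only (-100%), curves Hill-fitted.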
SNCA expr inhib – SNCA gene expression inhibition; HEK-293 SNCA-luciferase knock-in, luminescence, 24 h; Potency, µM (top dose mostly 57.2 µM), inactives show at the top dose activity change, negative = inhibition, usual class: inhibitors; 140,000 tested, 0.17% active; AID 1671194;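 note: plate controls were DMSO cells for no effect and cell-free wells for full effect; nearly all actives have a fitted effect of over 45% in size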
Luciferase inh – Photinus pyralis luciferase inhibition | Potency, µM (titrated, usually from 115 µM), hits mostly inhibitors | 76,000 tested, 2.5% active | P08659 | purified P. pyralis luciferase, luminescence, biochemical; note: nearly all actives have a fitted effect of over 65% in size
Target sequence (P08659 whole entry, looked up): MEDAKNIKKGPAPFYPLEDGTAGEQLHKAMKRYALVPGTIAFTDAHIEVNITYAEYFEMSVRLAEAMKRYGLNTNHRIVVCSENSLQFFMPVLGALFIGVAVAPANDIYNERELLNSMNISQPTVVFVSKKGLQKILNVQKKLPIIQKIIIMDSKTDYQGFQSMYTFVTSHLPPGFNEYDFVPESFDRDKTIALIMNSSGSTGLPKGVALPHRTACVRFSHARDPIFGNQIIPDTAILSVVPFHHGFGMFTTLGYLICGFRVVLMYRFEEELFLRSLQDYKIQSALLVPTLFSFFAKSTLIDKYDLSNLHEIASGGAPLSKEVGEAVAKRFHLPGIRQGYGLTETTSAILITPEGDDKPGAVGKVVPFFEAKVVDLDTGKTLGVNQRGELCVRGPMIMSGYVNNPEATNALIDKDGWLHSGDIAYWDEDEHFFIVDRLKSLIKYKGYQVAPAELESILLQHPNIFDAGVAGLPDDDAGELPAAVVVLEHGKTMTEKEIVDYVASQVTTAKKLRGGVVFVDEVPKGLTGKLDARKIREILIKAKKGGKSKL
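Inhibitors were tested against purified firefly luciferase in a biochemical, low-substrate format (both substrates at 10uM) and luminescence measured with a CCD imager.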
HEK293 tox – kills HEK 293 cells | HEK 293 viability, ATP luminescence (CellTiter-Glo), 48-72 h | Potency, µM (highest dose often 115 µM), without a hit: at the top dose activity change, negative = cytotoxicity, usual class: inhibitors | 94,000 tested, 6.6% active; note: nearly all actives have a fitted effect of over 60% in size
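Read-out: CellTiter-Glo ATP luminescence. Cells: HEK 293, 250 cells/well. Exposure: 48 or 72 hr, 37 degree Celsius.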
hNpr1 antagonist – human Npr1 receptor antagonism. P16066. HEK293 hNpr1 GloSensor cGMP, ANP-stimulated luminescence. Potency, µM (doses to about 46.3 µM), inactives show top-dose activity change, negative = inhibition, hits mostly inhibitors. 76,000 tested, 1.6% active. AID 1347048; calls by dose curve; note: nearly all actives have a fitted effect of over 60% in size
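Compound pre-incubated 30 min at room temperature on GloSensor-loaded HEK293 cells stably carrying hNpr1 and the pGS-40F cGMP biosensor. Stimulation uses hNppA at 0.1 nM final; luminescence is taken at baseline and 20 min post-agonist.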
* marks the source's active call; other numbers are inactive results; i = inactive; ? = inconclusive; . = no result given; [ ] = another dose, or the depositor's remark. Unless noted, calls come from the whole dose curve; as a rule, active = well fitted curve in the direction sought with a large enough effect; inconclusive = small, poorly fitted or top-dose-only effect, or another doubt; inactive = no such curve, though single readings can be large; an effect the other way counts as inactive or inconclusive. Unless noted, % is set by controls: 0 for no effect and ±100 for the full control effect; potency is the fitted concentration of half-maximal effect.

SMILES	3T3 cytotox	SNCA viab count	SNCA expr inhib	Luciferase inh	HEK293 tox	hNpr1 antagonist
CC1=C[C@@H](CN2C(=O)C(C)=C(C)C2=O)[C@H](C(C)C)C[C@H]1Cc1nc2ccc(C)cc2[nH]1	28µM*	?	?	i	22µM*	?
O=C(NCc1ccccc1)c1ccccc1OC1CN(Cc2ccc(F)cc2)C1	32µM*	?	?	i	?	-17%
CCN(CC)C(=O)c1coc(COc2ccc3c(c2)C(c2ccc(C)cc2)N(C(=O)C2CC2)CC3)n1 (configuration not stated)	?	-5%	-16%	i	10µM*	-25%
CN(C)CCNC(=O)c1ccc(-c2ccc(N3CCCCCC3)nc2)cc1	18µM*	-10%	130%	?	32µM*	-2%
C=CCn1cc2c3c(cccc31)[C@H](CC(C)C)N[C@H](C(=O)NCCN(C)C)C2	35µM*	0%[87.6 µM]	7%[87.6 µM]	i	35µM*	2%[70.6 µM]
O=C(Nc1cccc(-c2ccc(F)cc2)c1)C1CCCN(C(=O)c2cccnc2)C1 (configuration not stated)	?	-13%	6%	i	?	-15%
COc1ccc(N2CCN(c3ncnc4c3cnn4-c3ccc(C)c(Cl)c3)CC2)cc1	.	3%	28%	.	.	.
COc1ccc(CN2Cc3cc(NC(=O)c4cc(OC)cc(OC)c4)ccc3OC(C)C2=O)cc1 (configuration not stated)	?	-7%	2%	i	20µM*	-2%
COc1ccc(C(=O)Nc2ccccc2-c2nc(-c3ccc(OC)cc3)no2)cc1	.	18%	67%	.	.	.
CCn1cnnc1CC1CCN(C(=O)CCCC(=O)n2nc(C)c3ccccc32)CC1	-16%	4%	-26%	i	?	-11%
Cc1cc(NC(=O)c2ccc3c(c2)N(C)C2CCCCN2C3=O)ccc1Cl (configuration not stated)	-24%	28%[12.5 µM]	245%	25µM*	?	-1%
COC(=O)N1CCN(c2nccc(Nc3ccc(OC)cc3)n2)CC1	?	1%[87.6 µM]	101%[87.6 µM]	.	?	.
O=C(NCC1CCN(c2cc(-c3ccccc3)[nH]n2)CC1)c1ccc2nc[nH]c2c1	?	-2%	-23%	?	3%	-2%
CC(C)(C)c1ccc(-c2noc(CNC(=O)CN3C(=O)CNC3=O)n2)cc1	-6%	-1%	31%	18µM*	-1%	-3%
Cc1ccccc1C(=O)N1CC(N2C(=O)c3c(c(C)nn3-c3ccccc3)C2C(C)C)C1 (configuration not stated)	?	.	.	.	50µM*	.
CN1C[C@@H](F)[C@@H](OCc2nc3ccc(C(F)(F)F)cc3[nH]2)C1	?	7%[87.6 µM]	158%[87.6 µM]	50µM*	-24%[172 µM]	-5%[70.6 µM]
CC1(C)CC[C@]2(C(=O)O[C@@H]3O[C@H](CO[C@@H]4O[C@H](CO)[C@@H](O)[C@H](O)[C@H]4O[C@@H]4O[C@H](CO)[C@H](O)[C@H](O)[C@H]4O)[C@@H](O)[C@H](O[C@@H]4O[C@H](CO)[C@@H](O)[C@H](O)[C@H]4O)[C@H]3O)CC[C@]3(C)C(=CCC4[C@@]5(C)CC[C@H](O[C@@H]6OC[C@@H](O)[C@H](O)[C@H]6O)[C@@](C)(C(=O)O)C5CC[C@]43C)[C@@H]2C1 (some centres not stated)	.	-2%[12.5 µM]	.	.	.	.
CC1(C)[C@H](Cc2cc(COc3ccccc3)on2)C[C@@H]1NC(=O)Cc1ccccc1	56µM*	-30%[87.6 µM]	-21%[87.6 µM]	i	56µM*	?
CCOc1ccc(NC(=O)N2[C@@H]3CC[C@H]2CC(NC(=O)c2ccc(F)cc2)C3)cc1 (some centres not stated)	?	-8%	0%	.	?	.
Cc1nc(C2CC(O)C2)cc(N2CCN(c3ccc(F)c(Cl)c3)CC2)n1 (configuration not stated)	?	-24%	-13%	i	18µM*	?
C=CCc1ccccc1OCCN(C)Cc1ncnn1CC	-27%	-2%	15%	i	?	0%
CC(C)c1ccc(NC(=O)N[C@H]2CO[C@H]3[C@@H]2OC[C@H]3OC(=O)Nc2cccc(C(F)(F)F)c2)cc1	25µM*	-22%	-21%	i	28µM*	?
COc1ccnc(-c2nnc3ccc(Nc4cc(OC)c(OC)c(OC)c4)nn23)c1	50µM*	-21%[87.6 µM]	-5%[87.6 µM]	i	?	2%[70.6 µM]
COc1ccc(-c2noc([C@@H]3C[C@H](NCc4cccc(C#N)c4)CN3C)n2)cc1	?	-21%[87.6 µM]	5%[87.6 µM]	40µM*	?	-28%[70.6 µM]
Nc1cccc(CNC(=O)c2ccc(Oc3ccc(OCc4cccc(F)c4)cc3)nc2)c1	.	-19%	.	.	.	.
SMILES	3T3 cytotox	SNCA viab count	SNCA expr inhib	Luciferase inh	HEK293 tox	hNpr1 antagonist
COc1cc(C)c(-c2nc(CN3CCCC(CN)C3)c(C)o2)cc1C (configuration not stated)	25µM*	?	?	i	32µM*	-2%
Cc1cc(Cn2cc3c4c(cccc42)[C@H](CC(C)C)N[C@H](C(=O)NCCN2CCCC2)C3)no1	22µM*	-9%	-18%	i	28µM*	-7%
Oc1ccccc1CN1CCNc2cnc(Nc3ccccc3)cc2C1	?	-18%[87.6 µM]	?	i	?	?
CC1=C[C@@H](CO)[C@H](C(C)C)C[C@H]1CC(=O)NCc1ccc(C(F)(F)F)cc1	?	-6%[87.6 µM]	?	i	40µM*	0%[70.6 µM]
OC1CCN(c2cc(C3CC(Nc4ncnc5sccc45)C3)ncn2)C1 (configuration not stated)	?	-3%	-6%	i	?	-14%
CCc1cccc(NC(=O)CN2C(=O)NC(c3ccc(C)cc3)C3=C2COC3=O)c1 (configuration not stated)	?	-24%	?	i	28µM*	-16%
COc1ccc(C(=O)Cn2c(=O)c(-c3cc(C)ccc3NC(C)=O)nc3ccccc32)cc1	.	?	-5%	.	.	.
CN(CC(=O)O)c1ncc(CN2CCn3nc(C(O)CO)cc3C2)cn1 (configuration not stated)	1%	-2%	-20%	i	2%	4%
O=C(C1CC1)N1CCC(Cc2nc(-c3ccc(F)cc3)no2)CC1	?	-11%	3%	i	?	?
O=C(CN1C(=O)CCC1=O)N1CCC(CCOc2ccccc2F)C1 (configuration not stated)	-28%	7%	-19%	i	45µM*	?
O=C(NCc1cccs1)C1CCN(c2nccc(Nc3ccccc3Cl)n2)CC1	?	0%	-8%	.	45µM*	.
CC(C)c1ccc(OCC(=O)c2ccc3c(c2)N(CCCC(=O)N2CCOCC2)C(=O)CO3)cc1	32µM*	-14%	9%	?	32µM*	-18%
Fc1ccc(-c2cnc3n2C[C@H](CNC2CCOCC2)OC3)cc1	?	4%[87.6 µM]	-11%[87.6 µM]	i	-23%[172 µM]	-3%[70.6 µM]
